Most compounds without a hit are left out; they make up all but 14% or so of the library.
Pf growth 48h: P. falciparum growth inhibition at 48 hours (one generation); AID 504832; Potency, µM (doses to about 28.7 µM), without a hit: top-dose activity change, negative = inhibition, most hits filed as inhibitors; P. falciparum luciferase growth in erythrocytes, 48 h; 310,000 compounds, 5.9% hits; also: potency is read from the fitted curve at half-maximal effect
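Read-out is firefly luciferase luminescence from an integrated reporter in P. falciparum, so falling signal marks reduced parasite growth. Infected erythrocytes were at 2% hematocrit and 0.1% parasitemia (final) in Albumax-supplemented RPMI 1640.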
HCMV antiviral: blocks human cytomegalovirus replication. HFF cells, HCMV-luciferase reporter, 72 h; hits give low values. activity change, negative = inhibition, % at 57.5 µM. 410,000 compounds, 4.5% hits. AID 1259415; in the data active = activity change below about -60%; inconclusive = no clear call, values can overlap the other calls; inactive = above about -39%
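Cell-based, HFFs, 1000 cells/well, 16 h 37C; cpds in DMSO + HCMV-luc, MOI 1 PFU/cell; 72 h 37C; OneGlo luminescence after 5 min RT; norm. to buffer vs Salinomycin 10uM.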
Giardia FBPA inh: blocks Giardia fructose-bisphosphate aldolase activity. Potency, µM (titrated, usually from 59.6 µM), for the others: top-dose activity, negative = inhibition, usual class: inhibitors. purified Giardia FBPA. 290,000 compounds, 0.71% hits. A8B2U2; also: potency is read from the fitted curve at half-maximal effect; nearly all actives have a fitted effect of over 55% in size
Target sequence (A8B2U2 whole entry, looked up): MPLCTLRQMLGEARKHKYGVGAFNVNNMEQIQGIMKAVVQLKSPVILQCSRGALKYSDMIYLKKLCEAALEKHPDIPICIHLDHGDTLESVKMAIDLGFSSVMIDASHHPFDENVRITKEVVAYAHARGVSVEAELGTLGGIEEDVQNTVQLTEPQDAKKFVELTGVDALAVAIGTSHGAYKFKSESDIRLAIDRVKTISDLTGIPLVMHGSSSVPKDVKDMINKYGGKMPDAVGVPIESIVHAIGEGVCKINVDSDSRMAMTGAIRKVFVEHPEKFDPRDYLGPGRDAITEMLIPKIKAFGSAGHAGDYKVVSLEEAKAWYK
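40 nM FBPA preincubated 10 min at RT with compound (up to 57.5 uM final), then substrate plus GAPDH/TPI/NAD/arsenate coupling and diaphorase/resazurin added. Fluorescence read after 20 min at RT, 525/598 nm.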
Sm TGR inh: S. mansoni TGR enzyme inhibition | Q962Y6 | purified TGR, DTNB reduction, TNB absorbance 405 nm | Potency, µM (highest dose often 114 µM), without a hit: top-dose activity change, negative = inhibition, hits mostly inhibitors | 360,000 compounds, 3% hits | AID 485364; also: potency is read from the fitted curve at half-maximal effect; nearly all actives have a fitted effect of over 60% in size
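TGR 20 nM + NADPH 100 uM (dispensed conc.), cpd preinc 15 min RT; start with NADPH (500 uM addition) then DTNB (15 mM addition). Kinetic TNB absorbance, 405 nm filter. Four-parameter Hill fit across titration.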
Pf growth 96h: inhibits malaria parasite growth, 96 h. P. falciparum luciferase reporter growth, 96 h. Potency, µM (series often up to 28.7 µM), for inactives: at the top dose activity change, negative = inhibition, most hits filed as inhibitors. 320,000 compounds, 6.9% hits. AID 504834; also: potency is read from the fitted curve at half-maximal effect
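Compounds incubated with erythrocytes infected by luciferase-expressing P. falciparum (2% hematocrit, 0.05% parasitemia final) for 96 hours, 37 C in 5% CO2. Growth inhibition scored as decreased luciferase luminescence.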
The depositor's hits bear a star; ? = inconclusive; · = no result shown; [ ] = dose if it differs, or a comment. Unless noted, calls follow the shape of the dose curve; as a rule, active = well fitted curve in the direction sought with a large enough effect; inconclusive = small, poorly fitted or top-dose-only effect, or another doubt; inactive = no such curve, though single readings can be large; an effect the other way counts as inactive or inconclusive. % is scaled to controls: 0 for no effect and ±100 for the full control effect.

SMILES	Pf growth 48h	HCMV antiviral	Giardia FBPA inh	Sm TGR inh	Pf growth 96h
Cc1ccc(C)c(NC(=S)c2ccccn2)c1	11.7µM*	9.1	2.2%	7.8%	1.04µM*
COc1ccc(NS(=O)(=O)c2cc(N/C(=N\S(=O)(=O)c3ccccc3)c3ccc(F)cc3)ccc2Cl)cc1	?	-30.0	-8.2%	-4.4%	10.4µM*
NS(=O)(=O)c1cc2c(cc1Cl)N[C@H](Cc1ccccc1)NS2(=O)=O	12.6%	·	·	·	8.8%
O=c1cc(-c2ccccc2)oc2cc(O)c(O)c(O)c12	·	59.1	9.98µM*	·	·
Cn1c(=O)[nH]c(Nc2ccccc2)c([N+](=O)[O-])c1=O	3.9%	-93.8*	0.4%	12.6%	?
CCCC1=Nc2cc(C(=O)NCCCOCC)ccc2Sc2ccccc21	?	-81.7*	6.8%	2.2%	13.1µM*
CCOc1ccc(NC(=S)c2ccncc2)cc1	33.3%	?	?	-17.9%	9.28µM*
CC(=O)N1CCc2cc(S(=O)(=O)CCC(=O)N(C)Cc3ccco3)ccc21	-22.2%	?	7.8%	-31.1%	7.8%
Cc1onc(-c2c(Cl)cccc2Cl)c1C(=O)Nc1nc(C(C)(C)C)cs1	?	8.0	-7.5%	3.8%	10.4µM*
CCCCc1ccccc1NC(=S)NC1CCCC1	9.28µM*	-66.1*	-3.7%	-1.3%	?
Cc1cc(F)ccc1NC(=S)NC1CCCC1	?	-25.0	-10.3%	-5.8%	-11.1%
CCc1nnc(NC(=O)c2ccc(Cl)c(S(=O)(=O)N3CCc4ccccc4C3)c2)s1	-6.4%	?	4.1%	-2.0%	-4.9%
CCC(=O)N(CCC1(c2ccccc2OC)CCOC(C(C)C)C1)Cc1ccco1 (centres undefined)	10.4µM*	3.5	-0.5%	-33.0%	10.4µM*
COC(=O)C1=C(c2ccc(F)cc2F)C[C@@H]2CC[C@H]1N2C(=O)NCCOc1ccc(OC)cc1	10.4µM*	·	·	-17.6%	-28.9%
COc1ccc2nc(NC(=O)c3nc(S(=O)(=O)Cc4cccc(C)c4)ncc3Cl)sc2c1	·	-99.9*	·	?	·
CCn1cc([N+](=O)[O-])c(C(=O)Nc2ccc(Br)cn2)n1	35.4%	37.6	0.4%	38.7%	33.5%
O=C(O)C1Cc2ccccc2N2CCCC12 (centres undefined)	?	-61.1*	-26.8%	?	1.85µM*
CCC[C@H](CN[C@@H](CNC)[C@H](C)O)NCCc1ccc(OC)cc1	-27.8%	0.8	17.3%	-5.7%	?
Cc1ccc(-n2c3c(c(=O)[nH]c2=O)C(NS(=O)(=O)c2ccc(C)cc2)(C(F)(F)F)C(=O)N3)cc1 (centres undefined)	?	12.7	-10.5%	9.3%	244.9%
Cc1nn(-c2ccccc2)c(N)c1Sc1cccc([N+](=O)[O-])c1	?	-76.4*	-14.0%	-3.7%	5.3%
COc1ccc(CNC(=O)CCn2c(C)csc2=O)cc1	0.0%	-3.8	·	-4.5%	32.8%
CN(C)c1ccc(O)c2c1C[C@H]1C[C@H]3[C@@H](N(C)C)C(=O)C(C(N)=O)=C(O)[C@]3(O)C(=O)C1=C2O	·	·	-19.1%[21.7 µM]	·	·
O=C1CCC[C@H]2[C@@H](Cc3ccccc3)[C@@H](NS(=O)(=O)c3ccc(-c4ccccc4)cc3)CC[C@]23CCCN13	·	-32.8	·	·	·
O=C(CC(=O)Nc1nc(C23CC4CC(CC(C4)C2)C3)cs1)NCCO	13.1µM*	-21.7	-9.7%	-7.4%	9.28µM*
C/C(=C(/CCO)SS/C(CCO)=C(\C)N(C=O)Cc1cnc(C)nc1N)N(C=O)Cc1cnc(C)nc1N	-6.5%	·	·	·	?
CN1CCN(c2ccc(-c3cc(NC=O)c4ncc(-c5ccc(F)c(Cl)c5)n4c3)cc2)CC1	·	-92.1*	·	·	·
CCN(CC)c1ccc(C2Nc3cccc4cccc(c34)N2)c(O)c1	3.7µM*	46.3	?	22.4µM*	-20.9%
CNC(=O)[C@H](C)/C=C(\c1cccnc1)C(NC(=O)OCc1ccccc1)c1ccc(C(=O)OC)cc1 (some centres undefined)	·	·	21.9%	·	·
C/C=C(/C)C(=O)O[C@H]1CC(C)=CC(=O)[C@@]2(C)CC[C@@](O)(C(C)C)[C@H]12	·	·	3.9%	·	·
CC(C)NC(=O)COc1coc(CN2CCN(c3ccccc3)CC2)cc1=O	9.0%	?	·	-7.9%	?

Bioassay records as filed in PubChem BioAssay.
